Each compound was assayed on Neuro-2a (assay: neurite formation score, plate-normalized to DMSO control mean 5.04 (score (0-8 scale)); higher = more or longer neurites). Conditions: 1 µM.
Procedure: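 Neuro-2a mouse neuroblastoma cells in PLL-coated 96-well plates were pre-treated for 1 h in DMEM(+) with each kinase inhibitor at 1 µM, then switched to serum-free DMEM(-) with inhibitor to induce neurite outgrowth and fixed about 2-3 h later. Three blinded observers scored neurite formation from 0 (no neurites) to 8 (long neurites on almost all cells).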

SMILES	neurite formation score
CCN(CC)CCCC(C)Nc1ccnc2cc(Cl)ccc12 (stereo not given) [Chloroquine diphosphate]	4.96
CN1CCC(CNc2ccc3ncc(-c4cccc(OC(F)(F)F)c4)n3n2)CC1 [SGI-1776 free base]	5.69
CC(C)Nc1cc(-c2c[nH]c(C(=O)N[C@H](CO)c3cccc(Cl)c3)c2)c(Cl)cn1	3.47
N=C(N)NCCC(=O)O [3-Guanidinopropionic Acid]	5.21
Cc1cnc(NC(=O)Nc2cc(Br)c(C)cc2OC[C@@H]2CNCCO2)cn1	4.96
CN1CCN(C2CCN(C(=O)Nc3cc(Oc4ccc(NC(=O)C5(C(=O)Nc6ccc(F)cc6)CC5)c(F)c4)ccn3)CC2)CC1 [Golvatinib (E7050)]	4.14
Cc1cc(C)c(/C=C2\C(=O)Nc3ccccc32)[nH]1 [Semaxanib (SU5416)]	4.54
Cc1cc(CN2CCN(c3c(Br)cnc4nc(-c5ccc(N6CCN(C)CC6)cc5)[nH]c34)CC2)no1	4.47
COc1cc(OC)c(/C=C/S(=O)(=O)Cc2ccc(OC)c(NCC(=O)O)c2)c(OC)c1	0.908
COc1cc2ncnc(Nc3cccc(Cl)c3)c2cc1OC	3.57
Cc1[nH]c2ccccc2c1C1=C(NCCc2ccc(F)cc2)C(=O)N(C)C1=O	4.54
C[C@H]1Oc2cc(cnc2N)-c2c(nn(C)c2C#N)CN(C)C(=O)c2ccc(F)cc21	4.21
N#CC(=C(/N)Sc1ccccc1N)/C(C#N)=C(\N)Sc1ccccc1N	4.57
Cc1[nH]c(/C=C2\C(=O)Nc3ccccc32)c(C)c1CCC(=O)O [TSU-68 (SU6668,Orantinib)]	4.57
C[C@H](Nc1ncnc2nc[nH]c12)c1cc2cccc(Cl)c2c(=O)n1-c1ccccc1	2.91
NC(=O)c1cccc(-c2cc(Nc3ccc(OC(F)(F)F)cc3)ncn2)c1	5.14
Cc1[nH]c(/C=C2\C(=O)Nc3ccc(S(=O)(=O)N(C)c4cccc(Cl)c4)cc32)c(C)c1C(=O)N1CCN(C)CC1	3.57
CN(C)C/C=C/C(=O)Nc1cc2c(Nc3ccc(F)c(Cl)c3)ncnc2cc1O[C@H]1CCOC1 [Afatinib dimaleate]	4.91
CCOc1cc2ncc(C#N)c(Nc3ccc(F)c(Cl)c3)c2cc1NC(=O)/C=C/CN(C)C [Pelitinib (EKB-569)]	3.91
O=C1c2ccc(Nc3ccc(F)cc3F)cc2CCc2ccc(OC[C@H](O)CO)cc21 [Skepinone-L]	5.02

SMILES	neurite formation score
N#Cc1c(O)c2c(-c3ccc(-c4ccccc4O)cc3)csc2[nH]c1=O	5.69
O=S(=O)(NCCNC/C=C/c1ccc(Br)cc1)c1cccc2cnccc12	4.54
NC(=O)c1ccc(-c2nc(-c3ccc4c(c3)OCCO4)c(-c3ccccn3)[nH]2)cc1	4.36
CN1CCC(COc2cnc(-c3cccc(Cn4nc(-c5cccc(C#N)c5)ccc4=O)c3)nc2)CC1	3.69
COc1cc2c(N3CCN(C(=O)Nc4ccc(OC(C)C)cc4)CC3)ncnc2cc1OCCCN1CCCCC1 [Tandutinib (MLN518)]	5.29
CO[C@H]1C[C@@H]2CC[C@@H](C)[C@@](O)(O2)C(=O)C(=O)N2CCCC[C@H]2C(=O)O[C@H]([C@H](C)C[C@@H]2CC[C@@H](OP(C)(C)=O)[C@H](OC)C2)CC(=O)[C@H](C)/C=C(\C)[C@@H](O)[C@@H](OC)C(=O)[C@H](C)C[C@H](C)/C=C/C=C/C=C/1C [Ridaforolimus (Deforolimus, MK-8669)]	4.21
NC1(C(=O)N[C@@H](CCO)c2ccc(Cl)cc2)CCN(c2ncnc3[nH]ccc23)CC1	5.57
CCN1C(=CC(C)=O)Sc2ccc(OC)cc21	4.96
CCS(=O)(=O)Nc1ccc2[nH]c(O)c(C(=Nc3ccc(CN4CCCCC4)cc3)c3ccccc3)c2c1 [Hesperadin]	1.02
CNC(=O)c1ccc(C)c(-n2c(C)cc(OCc3ccc(F)cc3F)c(Br)c2=O)c1	3.57
CN1CCN(c2cccc(Nc3nc4c(-c5ccc(S(C)(=O)=O)cc5)cccn4n3)c2)CC1	4.69
CNC(=O)c1cc(Oc2ccc(NC(=O)Nc3ccc(Cl)c(C(F)(F)F)c3)c(F)c2)ccn1 [Regorafenib monohydrate]	4.69
O=C1C(c2c(O)[nH]c3ccccc23)=Nc2ccccc21 [Indirubin]	4.88
C=CC(=O)Nc1cccc(Nc2nc(Nc3ccc(NC4CN(CCF)C4)cc3OC)ncc2C(F)(F)F)c1	4.88
OCCn1cc(-c2cnc3nnn(Cc4ccc5ncccc5c4)c3n2)cn1	5.02
COc1c(OCCCN2CCOCC2)ccc2c3n(c(=NC(=O)c4cnc(N)nc4)nc12)CCN3 [BAY 80-6946 (Copanlisib)]	4.14
Cc1ccc(-n2nc(C(C)(C)C)cc2NC(=O)Nc2ccc(OCCN3CCOCC3)c3ccccc23)cc1 [BIRB 796 (Doramapimod)]	4.57
CNC(=O)Nc1ccc(-c2nc(N3CC4CCC(C3)O4)c3cnn(C4CCC5(CC4)OCCO5)c3n2)cc1	3.54
CN(C)C(=O)c1cc2cnc(Nc3ccc(N4CCNCC4)cn3)nc2n1C1CCCC1	4.96
C=CCc1ccc(O)c(-c2ccc(O)c(CC=C)c2)c1 [Honokiol]	4.47
